KinaseGlo FLuc = Counterscreen for Luciferase (Kinase-Glo TM) Inhibition. Luciferin 4-monooxygenase (Photuris pensylvanica), Q27757. Kinase-Glo luciferase, ATP luminescence, 8 min. Potency, µM (series often up to 38.3 µM), without a hit: top-dose activity change, negative = inhibition, hits mostly inhibitors. hit rate 0.28% among 200,000. AID 1379, 2008; active means well fitted inhibition curve with a large enough effect; inconclusive means small, poorly fitted or top-dose-only effect; further: potency means the concentration at half of the fitted maximal effect; nearly all actives have a fitted effect of over 60% in size
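Kinase-Glo luciferase light output from ATP and luciferin was measured with 10 uM ATP, within the enzyme's linear range. Buffer: 50 mM imidazole pH 7.2, 50 mM KCl, 7 mM MgCl2, 0.01% Tween 20, 0.05% BSA; luminescence read after 8 min at ambient temperature.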
ALDH1A1 block = qHTS Assay for Inhibitors of Aldehyde Dehydrogenase 1 (ALDH1A1); hit rate 7.3% among 220,000; AID 1030, 2008; Potency, µM (titrated, usually from 75.3 µM), inactives show top-dose activity, negative = inhibition, usual class: inhibitors; Purified ALDH1A1, NADH fluorescence, propionaldehyde substrate;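 further: potency means the concentration at half of the fitted maximal effect; plate controls were no enzyme wells and a reference inhibitor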
Target sequence (P00352 whole entry, looked up): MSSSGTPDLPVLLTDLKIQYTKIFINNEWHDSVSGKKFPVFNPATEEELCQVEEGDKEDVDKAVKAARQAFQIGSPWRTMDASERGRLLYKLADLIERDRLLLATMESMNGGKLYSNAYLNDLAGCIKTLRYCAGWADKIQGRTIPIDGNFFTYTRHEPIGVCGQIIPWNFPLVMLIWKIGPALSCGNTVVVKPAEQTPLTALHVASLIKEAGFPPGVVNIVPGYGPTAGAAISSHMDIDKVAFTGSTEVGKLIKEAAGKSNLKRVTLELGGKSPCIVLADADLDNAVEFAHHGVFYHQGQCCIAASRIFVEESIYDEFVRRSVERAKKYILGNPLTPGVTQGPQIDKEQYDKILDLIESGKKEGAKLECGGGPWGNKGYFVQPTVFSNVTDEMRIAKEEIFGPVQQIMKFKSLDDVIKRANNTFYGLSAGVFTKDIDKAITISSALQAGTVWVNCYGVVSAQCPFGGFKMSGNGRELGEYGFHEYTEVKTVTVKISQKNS
HPGD inh = qHTS Assay for Inhibitors of HPGD (15-Hydroxyprostaglandin Dehydrogenase). AID 894, 2007. hit rate 4.3% among 150,000. purified HPGD, NADH fluorescence kinetic, PGE2 substrate. Potency, µM, inactives show at the highest dose activity change, negative = inhibition, actives largely listed as inhibitors; further: potency means the concentration at half of the fitted maximal effect
Target sequence (P15428 whole entry, looked up): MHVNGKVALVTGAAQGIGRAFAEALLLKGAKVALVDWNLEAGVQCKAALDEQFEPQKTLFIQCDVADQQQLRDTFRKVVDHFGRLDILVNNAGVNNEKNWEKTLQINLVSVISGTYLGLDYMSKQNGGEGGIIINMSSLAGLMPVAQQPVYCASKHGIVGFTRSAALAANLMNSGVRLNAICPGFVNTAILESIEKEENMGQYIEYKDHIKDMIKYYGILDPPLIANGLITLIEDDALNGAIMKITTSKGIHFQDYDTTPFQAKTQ
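20 nM HPGD preincubated 15 min at room temperature with compound in 50 mM Tris-HCl pH 8, 0.01% Tween 20. Started with 1 mM NAD+ and 30 uM prostaglandin E2; NADH fluorescence (360/450 nm) read 5 times over 30-s intervals, last minus first.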
Lamin A splicing = qHTS Assay for Modulators of Lamin A Splicing; HeLa LMNA splicing GFP/RFP minigene ratio, 48 h; Potency, µM (titrated, usually from 46.1 µM), without a hit: at the top dose ratio change, negative = inhibition, usual class: inhibitors; hit rate 0.01% among 200,000; AID 1487, 2009; active means well fitted inhibition curve with a large enough effect in the signal ratio, with a control signal flat, not every such curve was filed as active; inconclusive means small, poorly fitted or top-dose-only effect, or effect the other way, or a change in a side signal; the % refers to the signal ratio; further: potency means the concentration at half of the fitted maximal effect
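S3 HeLa cells stably expressing lamin A-EGFP splicing minigene plus DsRed2, 600 cells/well, 48 h compound exposure at 37C. Laser-scanning cytometry; analysed as GFP (500-530 nm)/RFP (575-640 nm) total intensity ratio; 0.5% DMSO vehicle.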
PNC assembly inh = High Content Assay for Compounds that inhibit the Assembly of the Perinucleolar Compartment. AID 2417, 2010. activity change (PNC), negative = inhibition, % at 10 µM. hit rate 3.1% among 140,000. PC3M PTB-GFP, PNC prevalence imaging, 16 h; active compounds read low;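 active means readout at or below -70, meaning at least 70% loss of cells showing the perinucleolar compartment, a nuclear body marking cancer cells; inconclusive means readout between -30 and a set limit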;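 further: plate controls were DMSO wells for no effect and camptothecin positive control wells for full effect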
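PC3M cells stably expressing PTB-GFP, 750–1000 cells/well, treated 16 h at 37 °C with compound (23 nl of library stock), in duplicate. After paraformaldehyde fixation and Hoechst stain, imaged at 20x; PNC prevalence scored by image analysis.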
An asterisk follows results filed as active; u = inconclusive; x = no result given; [ ] = another dose, or the depositor's remark. Shown are actives, neighbours in structure and some others; about 10% of the full set was active somewhere. Unless noted, the call rests on the fitted dose curve; in most records, active means well fitted inhibition curve with a large enough effect (not every such curve was filed as active); inconclusive means small, poorly fitted or top-dose-only effect, or another doubt; inactive means no such curve, though single readings can be large or run the other way. Unless noted, on the % scale 0 is the no-effect control and ±100 the full control effect.

SMILES | KinaseGlo FLuc | ALDH1A1 block | HPGD inh | Lamin A splicing | PNC assembly inh
CCn1c(SCc2nc3sc(C(=O)O)c(C)c3c(=O)[nH]2)nc2ccccc21 | -3% | u | 16µM* | -2% | 54
CC(=O)c1c(C)[nH]c(C(=O)OCC(=O)Nc2ncc(Cl)c(C)c2Cl)c1C | -4% | -8% | -7% | 7% | -100*
COC(=O)c1sccc1NC(=O)CN(C)NS(=O)(=O)c1ccc(F)cc1 | -4% | 1µM* | -3% | -4% | 16
CCCCC(=O)Nc1sc2c(c1-c1nc3ccccc3s1)CCN(C(C)=O)C2 | 4% | 25µM* | -20% | u | -28
O=C(CSc1nnc(C2CC2)n1Cc1ccccc1)c1ccc(S(=O)(=O)N2CCOCC2)cc1 | 7% | 11µM* | -22% | 1% | u
CN1C(=O)CSc2ccc(NC(=O)NCCC3=CCCCC3)cc21 | 2% | 7.9µM* | -9% | 13% | -17
O=C(COC(=O)c1cnc(Cl)c(Cl)c1)NCc1cccs1 | 0% | 20µM* | x | 17%[46 µM] | x
Nc1c(C(=O)NCc2cccnc2)sc(=S)n1-c1ccccc1 | -1% | 8.9µM* | 14µM* | -11% | -13
COc1ccc(NC(=O)N2CC3(CCN(S(C)(=O)=O)CC3)C2)cc1 | -2% | 19% | -2% | x | x
CC(C)=CCNc1ncnc2c1c(C#N)cn2[C@H]1O[C@@H](CO)[C@@H](O)[C@@H]1O | -3%[7.66 µM] | -8%[13.5 µM] | -5% | x | x
COCCn1c(=O)c(-c2ccc(Cl)cc2)nc2cnc(OC)nc21 | 1% | u | -27% | x | x
O=C1CCSc2ccc(Cl)cc2N1Cc1ccccc1 | 0% | 2% | -4% | 5% | 0
COC(=O)[C@@]1(Cc2ccc(OC)cc2)[C@H]2c3cc(C(=O)N(C)C)n(Cc4ccc(C)o4)c3C[C@H]2CN1C(=O)c1ccccc1 | -6% | u | 25µM* | x | x
OCC(O)C(O)C(O)C(O)C(O)CO (centres undefined) | -5% | -7% | -8% | -10% | x
CCCCCCCCCCS(=O)(=O)N/N=C/c1ccc(O)cc1 | 2% | 13µM* | -25% | u | -3
CCCCCCCCCCCCCCC(C(=O)O)C(O)(CC(=O)OC)C(=O)O (centres undefined) | -2% | -2% | 16µM* | -19% | x
O=C(Nc1cccc(F)c1)N1CC[C@@]2(CCCN(C(=O)c3cnccn3)C2)C1 | -3% | 2% | -4% | x | x
Cc1sc(/N=C/c2c(O)ccc3ccccc23)c(C#N)c1C | 17% | 2% | -12% | -3% | 34
Cc1ccc2[nH]c(=O)c(CN(CC3CCCO3)S(=O)(=O)c3cccc4nsnc34)cc2c1 (centres undefined) | -2% | 20µM* | -8% | -14% | 53
O=C(CCN1CCC(c2ccccc2)C1)c1cccs1 (centres undefined) | 0% | 0.13µM* | -28% | u | -11
O=C1/C(=C/c2ccccc2)SC(=S)N1N1C(=O)C2CC2C1=O (centres undefined) | -3% | 1% | x | x | x
COc1ccccc1OCCNc1cc(N2CCCCC2)ccc1[N+](=O)[O-] | 2% | 18µM* | -19% | u | 35
COc1ccc(-c2noc(CN3CCOCC3)n2)cc1OC | -2% | 22µM* | -2% | 4% | 25
Cn1c(-c2ccc(F)cc2)cnc1NCc1cc2c(cc1[N+](=O)[O-])OCO2 | 2% | 3% | -17% | -7% | u
O=C(c1ccccc1)N(Cc1cccnc1)C1(C(=O)Nc2ccccc2)CCCCC1 | 2% | 1% | -17% | 8% | -110*
SMILES | KinaseGlo FLuc | ALDH1A1 block | HPGD inh | Lamin A splicing | PNC assembly inh
Cc1cc(-c2csc(NC(=O)c3ccc(=O)[nH]c3)n2)c(C)n1Cc1ccco1 | x | 8.9µM* | x | 22%[46 µM] | x
CCOC(=O)C1CCN(Cc2cn3c(-c4ccc(OC)cc4)nnc3s2)CC1 | x | x | x | -6%[46 µM] | x
O=c1c2ccccc2nnn1CSc1nnc2sc3ccccc3n12 | -27% | 13µM* | -25% | 12% | u
O=c1oc2cc(Br)ccc2n1CSC1=NCCS1 | -7% | u | 22µM* | u | -20
O=C(CNC(=O)c1ccco1)NCC(=O)OC(C(=O)c1ccccc1)c1ccc(Cl)cc1 (centres undefined) | 2% | u | -22% | -10% | -100*
COc1cccc(CNC(=O)C(=O)NCC(c2cccs2)S(=O)(=O)c2cccs2)c1 (centres undefined) | x | x | x | 19%[46 µM] | x
CCc1ccc2nc3n[nH]c(N)c3cc2c1 | -23% | u | 28µM* | u | -8
Cc1cc(C)c(/C=C/c2onc(C)c2S(=O)(=O)N2CCC(C(=O)NCc3ccco3)CC2)c(C)c1 | x | x | x | -2%[46 µM] | x
O=[N+]([O-])c1ccc2c(c1)C(N1CCOCC1)/C(=C/COc1ccc(F)cc1)O2 (centres undefined) | 2% | u | -14% | u | 5
COc1ccc(NC(=O)CNc2cccc(C#N)c2)cc1Cl | 1% | u | -21% | 6% | u
CN(C)CCCNc1ncnc2scc(-c3ccccc3)c12 | 0% | 18µM* | x | x | x
CCOC(=O)c1ccc(N2C(=O)C3C(C2=O)C(C(=O)c2ccc(Cl)cc2)N2CCCC32)cc1 (centres undefined) | 0% | 13µM* | 2.2µM* | -12% | 44
COc1ccccc1CN1CC2(CCN(C(=O)c3cnccn3)CC2)C1 | -1% | 3% | -2% | x | x
O=C(N/N=C/c1cnc(N2CCOCC2)s1)c1ccccc1 | -2% | -14% | x | x | x
O=C(CCCOc1ccc(Cl)cc1Cl)NCc1ccncc1 | -3% | 20µM* | x | -4%[46 µM] | x
COc1ccc(C(=O)N2CCC3(CCN(C(=O)Nc4ccccc4)CC3)CC2)cc1 | -1% | -2% | -10% | x | x
CC(=O)Nc1ccc(OCC(O)Cn2c3ccccc3c3ccccc32)c(C)c1 (centres undefined) | 2% | 3% | 25µM* | u | 38
O=C(O)C1C2C=CC(C3CC23)C1C(=O)O (centres undefined) | 4% | -5% | -7% | -2% | -26
CCN(CC)S(=O)(=O)N1CCC(C(=O)NCCN2CCOCC2)CC1 | -7% | 10µM* | -15% | 7% | -7
O=C(Cc1nc2ccccc2[nH]1)c1ccc([N+](=O)[O-])cc1 | x | 18µM* | x | x | x
COc1ccc(-c2nc3cnc(N4CCN(C)CC4)nc3n(Cc3ccc(F)cc3)c2=O)cc1 | x | u | x | 12% | x
O=C(O)/C(=C\c1cccc([N+](=O)[O-])c1)c1ccc(S(=O)(=O)N2CCCCC2)s1 | x | 4µM* | x | x | x
CCOC(=O)C1CCCN(Cc2cc(Br)ccc2OC)C1 (centres undefined) | 0% | 10µM* | -3% | -3% | 39
O=C(NCc1cccs1)c1cc(-c2ccccc2)nc2ccccc12 | 0% | 0% | -13% | u | u
COCCNC(=O)CSCc1c(F)cccc1Cl | 1% | 11% | 22µM* | -2% | 42
Cc1ccc(N2CC(C(=O)NCc3cccnc3)CC2=O)cc1 (centres undefined) | -1% | 0% | -10% | -7% | -25
CS(=O)(=O)N1CCC2(CCCN(Cc3ccc(C#N)cc3)C2)CC1 | 1% | 3% | -3% | x | x
CCCN1C(=O)/C(=C/c2cc(C)n(C)c2C)SC1=Nc1ccc(OCC)cc1 | -1% | 3.2µM* | -11% | 0% | -26
